PubChem BioAssay AID687014 (The Scripps Research Institute Molecular Screening Center, 2013)
About 6,800 (1.8%) of roughly 370,000 compounds were called active.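 How the source made its calls: active means activation above a cutoff set at the mean of all screened compounds plus 3 SD (cut at about 10% in these data); inactive means the rest.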 The list comes from a sample in which actives are over-represented; it also holds similar structures and randomly drawn compounds.

The compounds below were run on Nuclear hormone receptor DAF-12 (Heterodera glycines), GAL4 fusion (assay: hgDAF-12 GAL4 fusion reporter activation – cell-based, luminescence, HEK293, UAS-luciferase, primary screen (AID 687014;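 further: 0% = DMSO wells and 100% = sodium butyrate wells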)). Details: HEK293 GAL4-hgDAF12 UAS-luciferase reporter, agonist luminescence; at 6.8 µM; stronger effect = higher value.

| SMILES | activation |
| --- | --- |
| CO[C@H]([C@H](C)/C=C/N(C)C=O)[C@@H](C)C(=O)CC[C@H](C)[C@H](O)[C@H](C)[C@H]1OC(=O)/C=C/C(C)=C/[C@H](O)[C@H](OC)C[C@@H]2C=CC[C@@H](C[C@H](OC)[C@@]3(CO3)[C@@H](OC)C[C@@H](OC)[C@@H]1C)O2 | -9.43% (inactive) |
| CC(C)(C)c1ccc(OC(=O)N2CCCCC2)cc1 | 14.4% (active) |
| CCN(CC)C(=O)[C@@H]1C=C2c3cccc4[nH]c(Br)c(c34)C[C@H]2N(C)C1 | -1.1% (inactive) |
| COP(=O)(Sc1ccccc1)C(Cc1ccccc1)NC(=O)OCc1ccccc1 (stereo not given) | 1.8% (inactive) |
| CCC(C)NC1(c2ccccc2)CCCCC1 (stereo not given) | 1.32% (inactive) |
| CS(=O)(=O)N1CCC2CCNC2C1 (stereo not given) | -2.06% (inactive) |
| O=C(N/N=C/c1c(O)n(Cc2ccccc2)c(=O)[nH]c1=O)c1ccccc1 | 16% (active) |
| O=c1[nH]c(=O)n(CCc2ccccc2)c(O)c1/C=N/N1CCOCC1 | 0.56% (inactive) |
| O=C(N/N=C/c1c(O)n(C2CC2)c(=S)[nH]c1=O)c1ccccc1 | 11.8% (active) |
| O=C(N/N=C/c1c(O)n(C2CC2)c(=S)[nH]c1=O)c1ccccc1Cl | 2.67% (inactive) |
| O=c1[nH]c(=S)n(C2CC2)c(O)c1/C=N/N1CCOCC1 | -1.58% (inactive) |
| O=C(Nc1cccc(OC(=O)N2CCCCC2)c1)N1CCOCC1 | -0.57% (inactive) |
| Brc1ccc2c(c1)CNCc1cnnn1-2 | 0.9% (inactive) |
| Cc1ccccc1CCC[C@@H](CC1CCCCC1)CN(C)C(=O)Oc1ccccc1 | 0.88% (inactive) |
| c1ccc2sc(C3CCCNC3)nc2c1 (stereo not given) | 11.6% (active) |
| O=c1[nH]c(=O)n(Cc2ccccc2)c(O)c1/C=N/Nc1c(F)c(F)c(F)c(F)c1F | -0.57% (inactive) |
| O=S(=O)(c1ccccc1)N1CCC2CCNC2C1 (stereo not given) | 1.08% (inactive) |
| Cc1cc(N2CCNC[C@@H]2C)ccc1N1CC[C@H](O)C1 | 0.8% (inactive) |
| Cc1cc(C)c2c(c1)NP(=S)(c1ccccc1)N2 (stereo not given) | 13.1% (active) |
| NC(=O)Nc1cccc(C(F)(F)F)c1 | 1.53% (inactive) |
| CCCC[N+]1(C)C2CC(OC(=O)C(CO)c3ccccc3)CC1C1OC12 (stereo not given) | -2.54% (inactive) |
| CN(C)CC1CCCCC1=O (stereo not given) | 1.62% (inactive) |
| COc1ccc2c(c1)[C@@]13CCCCC1[C@@H](C2)NCC3 (stereo not given in full) | 4.73% (inactive) |
| c1ccc2sc(N3CCNCC3)nc2c1 | 5.89% (inactive) |
| Clc1ccc([C@@H]2CC3CCC2N3)cn1 (stereo not given in full) | 1.87% (inactive) |
| CC[N+](CC)(CC)CCCCCCCCCC[N+](CC)(CC)CC | 0.44% (inactive) |
| CN1CCN(C(=O)COc2ccc(C(C)(C)C)cc2Br)CC1 | 1.63% (inactive) |
| COc1ccc2c(c1)NP(=S)(c1ccccc1)N2 (stereo not given) | 23.2% (active) |
| COc1cc(C(c2c(O)c3ccccc3oc2=O)c2c(C)n(C)n(-c3ccccc3)c2=O)ccc1O (stereo not given) | 2.01% (inactive) |
| COc1cc(OC)cc(C(=O)NCCN2CCC3(CC2)C(=O)NCN3c2ccccc2)c1 | -1.03% (inactive) |
